Laboratory results: PubChem BioAssay (EPA / NIEHS)
The source made the active and inactive calls. The calls were made as follows: active = hit-call score of the fitted dose curve at least 0.9, where 1 is the maximum; inactive = score below 0.9.

The compounds below were run on Fatty Acid-Binding Protein 1 (FABP1), FABP1 (gene 2168) (assay: LTEA_HepaRG_FABP1: Life Technologies and Expression Analysis (LTEA) Assay for Fatty Acid-Binding Protein 1 (FABP1) using HepaRG (AID 2283494)). Details: mRNA level, 48 h; actives raise or lower the signal.
Summary of the method: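 Differentiated human HepaRG cells were exposed in duplicate for 48 h in serum-free induction medium to 8-point half-log concentration series topping at 100 uM in 0.5% DMSO. FABP1 mRNA measured by TaqMan qRT-PCR, normalized to ACTB/GAPDH/POLR2A; bidirectional fit versus DMSO.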

| Structure (SMILES) | outcome |
| --- | --- |
| C1CNCCN1 | inactive |
| Cc1ccc([N+](=O)[O-])cc1N | inactive |
| Nc1ccc(C(=O)O)cc1 | inactive |

These compounds were tested on Cytochrome P450 4A22 (Homo sapiens) (UniProt Q5TCH4) (assay: LTEA_HepaRG_CYP4A22: Life Technologies and Expression Analysis (LTEA) Assay for Cytochrome P450 4A22 (CYP4A22) using HepaRG (AID 2283495)). Details: mRNA level, 48 h; actives raise or lower the signal.
Summary of the method: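 Differentiated HepaRG cells in serum-free induction medium exposed 48 h in duplicate to eight half-log concentrations up to 100 uM in 0.5% DMSO. CYP4A22 mRNA quantified by TaqMan qRT-PCR, normalized to ACTB, GAPDH and POLR2A; bidirectional fit versus DMSO.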

| Structure (SMILES) | outcome |
| --- | --- |
| C1CNCCN1 | inactive |
| Cc1ccc([N+](=O)[O-])cc1N | inactive |
| Nc1ccc(C(=O)O)cc1 | inactive |

What follows are compounds tested on Cytochrome P450 7A1 (Homo sapiens) (UniProt P22680) (assay: LTEA_HepaRG_CYP7A1: Life Technologies and Expression Analysis (LTEA) Assay for Cytochrome P450 7A1 (CYP7A1) using HepaRG (AID 2283496)). Details: mRNA level, 48 h; actives raise or lower the signal.
Summary of the method: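 Gene expression endpoint in human HepaRG liver cells treated for 48 h with test chemicals (up to 100 uM, 0.5% DMSO). Values come from bidirectional concentration-response fitting versus DMSO.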

| Structure (SMILES) | outcome |
| --- | --- |
| C1CNCCN1 | inactive |
| Cc1ccc([N+](=O)[O-])cc1N | inactive |
| Nc1ccc(C(=O)O)cc1 | inactive |

The compounds below were run on Glutathione S-Transferase (GSTA2), GSTA2 (gene 2939) (assay: LTEA_HepaRG_GSTA2: Life Technologies and Expression Analysis (LTEA) Assay for Glutathione S-Transferase (GSTA2) using HepaRG (AID 2283497)). Details: mRNA level, 48 h; actives raise or lower the signal.
Summary of the method: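 Human HepaRG cells, plated 48 h, then exposed in serum-free induction medium for 48 h to eight half-log concentrations up to 100 uM in 0.5% DMSO, duplicate. GSTA2 mRNA by qRT-PCR, normalized to ACTB/GAPDH/POLR2A; bidirectional fit versus DMSO.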

| Structure (SMILES) | outcome |
| --- | --- |
| C1CNCCN1 | inactive |
| Cc1ccc([N+](=O)[O-])cc1N | inactive |
| Nc1ccc(C(=O)O)cc1 | inactive |

These compounds were tested on Glutamate-cysteine ligase catalytic (GCLC), GCLC (gene 2729) (assay: LTEA_HepaRG_GCLC: Life Technologies and Expression Analysis (LTEA) Assay for Glutamate-cysteine ligase catalytic (GCLC) using HepaRG (AID 2283498)). Details: mRNA level, 48 h; actives raise or lower the signal.
Summary of the method: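 Differentiated human HepaRG cells, plated 48 h then switched to serum-free induction medium, were exposed in duplicate for 48 h to 8 half-log concentrations topping at 100 uM in 0.5% DMSO. GCLC mRNA was quantified by qRT-PCR against ACTB, GAPDH and POLR2A.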

| Structure (SMILES) | outcome |
| --- | --- |
| C1CNCCN1 | inactive |
| Cc1ccc([N+](=O)[O-])cc1N | inactive |
| Nc1ccc(C(=O)O)cc1 | inactive |

Each compound was assayed on growth arrest and DNA damage 45 (GADD45G), GADD45G (gene 10912) (assay: LTEA_HepaRG_GADD45G: Life Technologies and Expression Analysis (LTEA) Assay for growth arrest and DNA damage 45 (GADD45G) using HepaRG (AID 2283499)). Details: mRNA level, 48 h; actives raise or lower the signal.
Summary of the method: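 Differentiated human HepaRG cells, 48 h post-plating, exposed 48 h in serum-free induction medium to 8 half-log concentrations (top 100 uM, 0.5% DMSO) in duplicate. GADD45G mRNA measured by Fluidigm TaqMan qRT-PCR, normalized to ACTB, GAPDH, POLR2A; bidirectional fit versus DMSO.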

| Structure (SMILES) | outcome |
| --- | --- |
| C1CNCCN1 | inactive |
| Cc1ccc([N+](=O)[O-])cc1N | inactive |
| Nc1ccc(C(=O)O)cc1 | inactive |

The compounds below were run on Glutamate-cysteine ligase regulatory (GCLM), GCLM (gene 2730) (assay: LTEA_HepaRG_GCLM: Life Technologies and Expression Analysis (LTEA) Assay for Glutamate-cysteine ligase regulatory (GCLM) using HepaRG (AID 2283500)). Details: mRNA level, 48 h; actives raise or lower the signal.
Summary of the method: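 Human liver HepaRG cultures receive test chemicals for 48 hours at up to 100 uM in 0.5% DMSO. GCLM expression is measured by qRT-PCR and analysed for increases or decreases against vehicle.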

| Structure (SMILES) | outcome |
| --- | --- |
| C1CNCCN1 | inactive |
| Cc1ccc([N+](=O)[O-])cc1N | inactive |
| Nc1ccc(C(=O)O)cc1 | inactive |

The compounds below were run on Glutathione S-transferase M3 (GSTM3), GSTM3 (gene 2947) (assay: LTEA_HepaRG_GSTM3: Life Technologies and Expression Analysis (LTEA) Assay for Glutathione S-transferase M3 (GSTM3) using HepaRG (AID 2283501)). Details: mRNA level, 48 h; actives raise or lower the signal.
Summary of the method: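 Differentiated human HepaRG cells were exposed in duplicate for 48 h in serum-free induction medium, 8 points from 100 uM top in half-log steps, 0.5% DMSO. GSTM3 mRNA was measured by TaqMan qRT-PCR, normalized to ACTB, GAPDH and POLR2A; bidirectional fit versus DMSO.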

| Structure (SMILES) | outcome |
| --- | --- |
| C1CNCCN1 | inactive |
| Cc1ccc([N+](=O)[O-])cc1N | inactive |
| Nc1ccc(C(=O)O)cc1 | inactive |

Each compound was assayed on Heat shock 70 kDa protein 1 (HSPA1A), gene 3303 (assay: LTEA_HepaRG_HSPA1A: Life Technologies and Expression Analysis (LTEA) Assay for Heat shock 70 kDa protein 1 (HSPA1A) using HepaRG (AID 2283502)). Details: mRNA level, 48 h; actives raise or lower the signal.
Summary of the method: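 HSPA1A induction in human HepaRG liver cells is measured after 48 h of chemical treatment (100 uM maximum, 0.5% DMSO vehicle). Expression comes from qRT-PCR normalized to endogenous controls.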

| Structure (SMILES) | outcome |
| --- | --- |
| C1CNCCN1 | inactive |
| Cc1ccc([N+](=O)[O-])cc1N | inactive |
| Nc1ccc(C(=O)O)cc1 | inactive |

Each compound was assayed on Hypoxia-inducible factor 1-alpha (Homo sapiens) (UniProt Q16665) (assay: LTEA_HepaRG_HIF1A: Life Technologies and Expression Analysis (LTEA) Assay for Hypoxia-inducible factor 1 (HIF1A) Trancription factor using HepaRG (AID 2283503)). Details: mRNA level, 48 h; actives raise or lower the signal.
Chain of Hypoxia-inducible factor 1-alpha (Homo sapiens) (Q16665 whole entry, looked up): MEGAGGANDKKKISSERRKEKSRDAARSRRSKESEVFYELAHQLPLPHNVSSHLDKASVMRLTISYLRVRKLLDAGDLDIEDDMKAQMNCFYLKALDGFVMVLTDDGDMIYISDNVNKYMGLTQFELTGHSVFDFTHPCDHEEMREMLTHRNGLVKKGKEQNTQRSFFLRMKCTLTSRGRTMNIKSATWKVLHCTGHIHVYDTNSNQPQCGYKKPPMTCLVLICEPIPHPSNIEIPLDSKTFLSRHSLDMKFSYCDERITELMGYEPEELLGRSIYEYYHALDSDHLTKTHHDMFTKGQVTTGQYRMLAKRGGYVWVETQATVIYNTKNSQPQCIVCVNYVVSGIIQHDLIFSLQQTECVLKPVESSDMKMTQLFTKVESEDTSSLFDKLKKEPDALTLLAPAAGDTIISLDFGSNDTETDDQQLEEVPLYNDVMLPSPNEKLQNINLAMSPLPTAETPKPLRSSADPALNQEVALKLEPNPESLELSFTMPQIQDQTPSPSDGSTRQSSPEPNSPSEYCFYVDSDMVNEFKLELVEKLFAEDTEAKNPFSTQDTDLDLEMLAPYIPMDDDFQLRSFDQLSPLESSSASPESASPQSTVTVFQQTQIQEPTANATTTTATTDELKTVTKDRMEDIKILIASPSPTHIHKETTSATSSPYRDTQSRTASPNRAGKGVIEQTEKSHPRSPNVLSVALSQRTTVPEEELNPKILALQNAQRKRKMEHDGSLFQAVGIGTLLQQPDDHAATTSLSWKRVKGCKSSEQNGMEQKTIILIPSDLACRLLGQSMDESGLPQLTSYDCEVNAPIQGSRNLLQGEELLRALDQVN
Summary of the method: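 HepaRG, 48 h exposure, 8-pt half-log series from 100 uM, 0.5% DMSO vehicle, duplicates. Readout: HIF1A transcript by qRT-PCR (Fluidigm array), housekeeping-normalised. Bidirectional curve fit vs DMSO baseline.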

| Structure (SMILES) | outcome |
| --- | --- |
| C1CNCCN1 | inactive |
| Cc1ccc([N+](=O)[O-])cc1N | inactive |
| Nc1ccc(C(=O)O)cc1 | inactive |
